± gives the standard deviation of the averaged measurements. Whole data set: some 25,000 sequences, median “ln(normalized median fluorescence intensity)” near 7.9, cut for the highest 2% near 11. The full list was thinned out, with the highest values kept by preference.
System: PfAP2-I AP2 domain 3 (GST-tagged)
Assay: gcPBM binding intensity (ln(normalized median fluorescence intensity)); higher = stronger DNA binding
In short: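 For binding intensity, the highest Masliner-normalised natural-log median intensity across replicate spots of either probe orientation was taken. Protein bound to the array was stained with Alexa488 anti-GST antibody and scanned at 488 nm. The protein, GST-tagged P. falciparum DNA-binding domains from E. coli at about 25 μg on average, had been applied for 1 h to an Agilent 4 × 180k array of primer-extended double-stranded 36-bp intergenic genomic probes and negative controls.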

| Sequence | gcPBM binding intensity (ln) |
| --- | --- |
| AAATACCTGATATATACACACTATGTTTTTCTTTTT [CACACA_site6680] | 7.77 ± 0.81 |
| TAAATTTATATATAGGTGCGCAATTTGATAATAGTT [GTGCAC_site9783] | 9.82 ± 0.19 |
| TATAATATTTGGTGCACACAAATTAACAACTGTTTA [CACACA_site3742] | 11.1 ± 0.39 |
| GAAAATATAAAAAAAAGTACATTTTCTCTAAATATA [XGTACX_site2441] | 7.57 ± 0.35 |
| GATACATAGAAACACACACACATACATATATACATA [CACACA_site3438] | 8.01 ± 0.4 |
| TTTTCTTTTTGTTCGTGTACACACATGAAATTTATA [XGTACX_site3301] | 8.78 ± 0.68 |
| GTTGAAATAAAATTAGTGCATATATAAATATATATA | 10.2 ± 0.17 |
| TGAATATTTCTATATACACACATATAAATATAAATA [CACACA_site7593] | 7.55 ± 0.31 |
| TATAAATATCTGAATTGTACAGGTGAAAAAAAAAAT [XGTACX_site1867] | 8.04 ± 0.62 |
| AATAAAAATTTACTTTGTACACATATTAAATTCAAT [XGTACX_site1957] | 7.83 ± 0.15 |
| AATAAATTAGAAGGATGTACTTTGTTTAATATAGAG [XGTACX_site1943] | 7.83 ± 0.37 |
| TTCATTTTATTTTAAGTGCATATTTTTATTTTTTTG | 8.82 ± 0.099 |
| TAAATCACAAAATTATGTACTAAGAAGGAGCAACAT [XGTACX_site6742] | 8.05 ± 0.45 |
| AGTAATTATTTTAGAGTGCATAGTTTTTTAATAAAT | 9.54 ± 0.18 |
| ACGTTACATACATATACACACACATATATATATATA [CACACA_site8203] | 9.22 ± 0.39 |
| ATAAAGAATATAAATACACACTTAAATATAGATTAT [CACACA_site7804] | 7.6 ± 0.45 |
| AATATTATAAATGATACACACTTAAAATACAGACAC [CACACA_site8868] | 8.19 ± 0.4 |
| GTCAAATTTTTGTGCACACATATATAGTTATTATTA [CACACA_site2241] | 11.2 ± 0.23 |
| TTTTATGCGCAATAAGTGCATTTAAAATATATATAT | 11 ± 0.13 |
| AGTACATTTTTGTGTGTGCACTAATATTATATACTT [GTGCAC_site9568] | 11.3 ± 0.62 |

| Sequence | gcPBM binding intensity (ln) |
| --- | --- |
| GCATGCACGGAAAAAAGTACATATATAAATTTGGTT [XGTACX_site3393] | 8.2 ± 0.52 |
| TTTATTTGGACATATACACACTTAAATATGTTTATT [CACACA_site6021] | 7.59 ± 0.47 |
| ATATAATTAAAAACATGTACATATATATATATATAT [XGTACX_site2882] | 9.27 ± 0.2 |
| AATATTCAATATAAAGTGCATTATTGTGGACCTAAT | 11.3 ± 0.65 |
| ATATATTATAGAGGTGTGCACTACATACATTATAAT [GTGCAC_site9991] | 10.9 ± 0.4 |
| AATTTTTAGAAGAACACACACATATATATTATGACC [CACACA_site246] | 7.75 ± 0.65 |
| TTATGGTGCAACATTATGCACACCGTTAAATAACTA [CACACA_site3846] | 11.1 ± 0.52 |
| TATGTGCACCCATATACACACACAAATACAATGATA [CACACA_site8295] | 11.3 ± 0.85 |
| TCGTGCATAAATCATACACACACACCGATATATATA [CACACA_site8767] | 11.3 ± 0.67 |
| TATAATATGACAAGAAGTACATATATTTACATATAT [XGTACX_site1571] | 7.54 ± 0.29 |
| ACATGAAACTATAAACGTACATACATACATATATAT [XGTACX_site5011] | 8.09 ± 0.6 |
| GCTTATATTAATAAGGTGCTTTTTATTTCGTGTGTA [GTGCAC_site9649] | 9.06 ± 0.15 |
| AAAAAAAATTATATTTGTACGCATTAAAAAATCTAA [XGTACX_site1616] | 7.64 ± 0.26 |
| AATATATTTATATAGTGTACATTTTTTATATATGTA [XGTACX_site8142] | 7.67 ± 0.18 |
| TATAATAACAATTTAGTGCATATAATAATATTTTAT | 10 ± 0.19 |
| ATATATATATATATAGTGCAAATATCTTCTTTATAA | 10.4 ± 0.26 |
| ATATATATTATATAAGTGCATAATATTCTTTCTTTT | 10.5 ± 0.25 |
| ATTACCAACAGATCTTGTACATATTAAAGCATCTTA [XGTACX_site2361] | 7.84 ± 0.57 |
| GAACAACAACAAAAAAAAAAAAAAAAAAAAAAAAAA [CACACA_negctrl_site199] | 8.12 ± 0.83 |
| AAATTCCACGGACACACACACATATAAATAAATAAA [CACACA_site4811] | 8.23 ± 0.37 |

| Sequence | gcPBM binding intensity (ln) |
| --- | --- |
| ATTTTTTTCTTAGGAGTGCACTTATATTTATTTTAT | 10.8 ± 0.49 |
| TGGTATATTATTTTTTGTACACATAAATGAAACATT [XGTACX_site5345] | 8.04 ± 0.22 |
| TATTTTAAAACAAAAATATAATTTCATAAAAATATA [CACACA_negctrl_site394] | 7.2 ± 0.47 |
| ATTTTTCTAAAATACTGTACAAAGGTGCATAAAAAG [XGTACX_site4425] | 11.8 ± 0.87 |
| TGTAATTGTTTAAAGGGTACATATATCAGATGTCTT [XGTACX_site5877] | 7.62 ± 0.54 |
| AAAATTTAATATAATGCACACATAAAAAAAAAAAAA [CACACA_site7923] | 11 ± 0.93 |
| GGTTTGAATTTTTAAGTGCATATAACATAAATGAAA | 9.86 ± 0.23 |
| TATATTCAAAATGGTACACACAATATTTAATTGTGC [CACACA_site2631] | 7.68 ± 0.34 |
| AATATAAACACAAACACACACATATATATATATATA [CACACA_site4307] | 9.49 ± 0.45 |
| TAATATACATATATATGTACATATATATATATATAT [XGTACX_site2684] | 9.09 ± 0.47 |
| ACAAGACAGATATATACACACATACATACATACATA [CACACA_site7472] | 8.12 ± 0.64 |
| TCATAAACATTATGCACACAAAAATAAAAAAAAATA [CACACA_site1115] | 9.8 ± 0.56 |
| ATTTTATTTTATTAAGTGCAAAAAAAAAAAAAGAAA | 10.2 ± 0.32 |
| GTGTGCAAAAATTGTTGTACATTATATATAAAAAAA [XGTACX_site3246] | 9.41 ± 0.34 |
| ATATATATATATATAGTGCATAAAATAAGTTTCTAA | 10.8 ± 0.21 |
| GTATATTTTATTTTATGTACATATTCATTTTTTATT [XGTACX_site561] | 8.3 ± 0.4 |
| ATATTTTCTTTTTAAAGTACATATTTGATTACAATA [XGTACX_site8414] | 7.66 ± 0.5 |
| AAATAATTTATATGTAGTACATGTTGTAGATAATTT [XGTACX_site1031] | 8.16 ± 0.28 |
| TTTTTTTTTTGTAATTGTACTTTTTTAATACTTCTA [XGTACX_site4195] | 7.74 ± 0.82 |
